Bioassay records as filed in PubChem BioAssay.
DT40 TDP1 no CPT: qHTS for Inhibitors of human tyrosyl-DNA phosphodiesterase 1 (TDP1): qHTS in cells in absence of CPT | AID 686978, 2013 | 15% of 420,000 active | Potency, µM (titrated, usually from 46.2 µM), without a hit: top-dose activity change, negative = growth inhibition, actives largely listed as inhibitors | DT40 Tdp1-/- hTDP1 cells, no CPT, ATP luminescence, 48 h; note: potency is the fitted concentration of half-maximal effect; nearly all actives have a fitted effect of over 55% in size
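Camptothecin absent (DMSO only). Human TDP1-complemented DT40 knockout cells, 400 cells/well, 37 °C for minimum 48 hr; ATP measured via CellTiter-Glo, 30 min dark incubation, luminescence.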
RORgamma inh: qHTS for inhibitors of ROR gamma transcriptional activity. Nuclear receptor ROR-gamma (Mus musculus), P51450. Drosophila S2 Gal4-RORgamma UAS-luciferase reporter, 20 h. Potency, µM (series often up to 53.6 µM), for inactives: at the top dose activity change, negative = inhibition, most hits filed as inhibitors. 5.4% of 310,000 active. AID 2551, 2010; note: potency is the fitted concentration of half-maximal effect; nearly all actives have a fitted effect of over 60% in size
Target sequence (P51450 whole entry, looked up, the tested form may be a part): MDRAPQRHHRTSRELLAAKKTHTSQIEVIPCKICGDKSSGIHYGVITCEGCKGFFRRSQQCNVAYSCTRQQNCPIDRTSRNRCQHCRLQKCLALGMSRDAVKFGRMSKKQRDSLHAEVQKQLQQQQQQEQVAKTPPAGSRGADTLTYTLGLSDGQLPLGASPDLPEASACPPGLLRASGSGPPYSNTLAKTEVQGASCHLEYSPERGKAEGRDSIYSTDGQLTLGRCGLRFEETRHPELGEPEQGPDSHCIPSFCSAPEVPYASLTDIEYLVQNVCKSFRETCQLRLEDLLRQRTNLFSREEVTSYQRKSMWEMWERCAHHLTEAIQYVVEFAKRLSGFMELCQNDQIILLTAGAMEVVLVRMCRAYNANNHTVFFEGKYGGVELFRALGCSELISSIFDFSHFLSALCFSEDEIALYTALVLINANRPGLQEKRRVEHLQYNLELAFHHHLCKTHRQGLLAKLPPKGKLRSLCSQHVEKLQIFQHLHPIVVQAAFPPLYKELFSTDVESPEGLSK
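Using a luciferase readout, inhibitors were identified by reduced reporter activity in Drosophila cells coexpressing a copper-inducible Gal4–ROR gamma fusion and UAS-driven Photinus luciferase, incubated 20 hr after 700 uM copper sulfate.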
TDP1 cell CPT: qHTS for Inhibitors of human tyrosyl-DNA phosphodiesterase 1 (TDP1): qHTS in cells in presence of CPT; Potency, µM (titrated, usually from 46.2 µM), without a hit: at the top dose activity change, negative = growth inhibition, hits mostly inhibitors; 12% of 420,000 active; chicken DT40 Tdp1-/-;hTDP1 cells + 20 nM CPT, ATP luminescence, 48 h; note: potency is the fitted concentration of half-maximal effect; nearly all actives have a fitted effect of over 55% in size
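Cell growth measured by CellTiter-Glo luminescence after a minimum 48 h, 37 C compound exposure with 20 nM CPT in Tdp1-knockout DT40 cells stably expressing hTDP1, seeded 400/well; qHTS titration format.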
Gal4-VP16 FLuc: VP16 counterscreen qHTS for inhibitors of ROR gamma transcriptional activity; 3.5% of 310,000 active; Potency, µM (highest dose often 53.6 µM), inactives show at the highest dose activity, negative = inhibition, actives largely listed as inhibitors; Drosophila S2 Gal4-VP16 UAS-luciferase, luminescence, 20 h;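 note: Gal4-VP16 expression switched on by copper sulfate through the metallothionein promoter; potency is the fitted concentration of half-maximal effect; nearly all actives have a fitted effect of over 50% in size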
IL-1B inflam inh: qHTS for Inhibitors of Inflammasome Signaling: IL-1-beta AlphaLISA Primary Screen; THP-1 LPS/ATP IL-1B secretion, AlphaLISA, 16 h; active compounds read low; activity change, % at 57.5 µM; 4.7% of 360,000 active; AID 743279, 2014; in the data active = activity change below about -50%; inconclusive = mostly about -30% to -49%
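THP-1 cells pretreated 1 hr with compounds (up to 57.5 uM final), then stimulated with LPS (250 ng/mL final) plus ATP (1.25 mM final); secreted IL-1B measured by AlphaLISA after 16 hr, decreased signal indicating inhibition.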
LDHA block: qHTS assay for inhibitors of human lactate dehydrogenase; purified LDHA, NADH/diaphorase-resazurin fluorescence; active compounds read low; activity change, % (values are at about 110 or 230 µM); 0.15% of 480,000 active; in the data active = activity change below about -30%; inconclusive = mostly about -25% to -30%;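 note: plate controls were DMSO wells for no effect and wells without enzyme for full effect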
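Enzyme activity of human lactate dehydrogenase 5 (2 nM; 0.06 mM NADH, 0.2 mM pyruvate, 5 min, RT) is measured via a resazurin/diaphorase fluorescence readout of residual NADH.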
* marks the source's active call; other numbers are inactive results; i = inactive; ? = inconclusive; nt = no result shown; [ ] = dose if it differs, or a comment. A selection: hits, their analogues and other compounds. The true share with any hit is near 18%. Unless noted, calls come from the whole dose curve; as a rule, active = well fitted curve in the direction sought with a large enough effect; inconclusive = small, poorly fitted or top-dose-only effect, or another doubt; inactive = no such curve, though single readings can be large; an effect the other way counts as inactive or inconclusive. Unless noted, % is set by controls: 0 for no effect and ±100 for the full control effect.

SMILES	DT40 TDP1 no CPT	RORgamma inh	TDP1 cell CPT	Gal4-VP16 FLuc	IL-1B inflam inh	LDHA block
O=C(c1cccc(S(=O)(=O)NCc2ccccc2)c1)N1CCN(c2ccc(F)cc2)CC1	?	nt	?	nt	-6.6	-3.6
CCOC(=O)C1=CN(Cc2cccc(F)c2)S(=O)(=O)N(C)C1c1ccc(F)c(Cl)c1 (configuration not stated)	16.4µM*	nt	?	nt	15.5	0.8
CCCCCCCn1c(=N)n(CC(O)c2ccco2)c2ccccc21 (configuration not stated)	4.61µM*	-26.9%	3.66µM*	-6.5%	0.0	-2.9
O=C1NC(=Nc2ccccc2)S/C1=C\c1cccs1	?	-9.7%	?	-5.9%	12.4	-12.6
COc1ccc(/C=N\NC(=O)c2ccc(F)cc2)cc1COc1cc(F)ccc1[N+](=O)[O-]	?	?	?	?	i	-9.1
CC(C)(C)c1ccc(OCC(=O)NCC2(N3CCOCC3)CCCCC2)cc1	16.4µM*	nt	13µM*	nt	nt	2.8
CCOCCN1CCN(c2c3c(nc4cc(-c5ccc(F)cc5)nn24)CCC3)CC1	16.4µM*	-9.7%	?	-4.6%	-6.8	-2.8
Cc1ccc(CCNC(=O)CCn2nc(-c3ccc(Cl)cc3)ccc2=O)cc1	23.1µM*	nt	?	nt	nt	1.0
CO[C@H]1/C=C/O[C@@]2(C)Oc3c(C)c(O)c4c(O)c(c(/C=N\N5CCN(C6CCCC6)CC5)c(O)c4c3C2=O)NC(=O)/C(C)=C\C=C\[C@H](C)[C@H](O)[C@@H](C)[C@@H](O)[C@@H](C)[C@H](OC(C)=O)[C@@H]1C	nt	3.2%	nt	-19.3%	nt	nt
O=C(Nc1ccc(F)cc1)N(CCCN1CCOCC1)Cc1cc2cc3c(cc2[nH]c1=O)OCO3	?	-0.9%	?	4.0%	0.1	-2.2
COc1cc(/C=N/NC(=O)c2cccc(C)c2)ccc1OCC(=O)Nc1ccccc1	18.4µM*	nt	?	nt	13.2	-0.3
O=C(NCCc1ccccc1)C1Cc2c(-c3ccccc3)ccnc2O1 (configuration not stated)	?	nt	?	nt	-12.6	-4.6
CC(C)N(CC(=O)Nc1ccc(Cl)cc1C(F)(F)F)C(=O)CCl	6.51µM*	?	20.6µM*	-14.2%	-115.5*	0.9
COc1ccc(NS(=O)(=O)c2ccc3oc(SCC(=O)N4CCCCC4)nc3c2)cc1	nt	nt	nt	nt	nt	-7.5
CCCCSc1nnc2c(n1)OC(c1ccc(C)s1)Nc1ccccc1-2 (configuration not stated)	11.6µM*	nt	18.4µM*	nt	nt	0.6
O=C(c1ccco1)N1CCN(C(=O)c2cc(-c3ccncc3)nc3ccc(Br)cc23)CC1	9.2µM*	nt	20.6µM*	nt	0.0	-3.8
Cn1c(=O)c2c(ncn2CCC(=O)Nc2ccccc2Cl)n(C)c1=O	nt	nt	nt	nt	nt	-3.3
O=C(Nc1ccc(F)cc1F)N1CCN(c2cc(=O)n3nc(-c4ccco4)sc3n2)CC1	nt	nt	nt	nt	nt	-11.6
CCOc1ccccc1N1CCN(C(=O)CCCc2nc3ccccc3s2)CC1	16.4µM*	?	?	19.6%	5.4	-0.9
Cc1cccc(N2C(=O)N(CC(=O)C(C)(C)C)c3ccccc3S2(=O)=O)c1C	13µM*	nt	14.6µM*	nt	nt	-10.8
COc1ccc(-c2cc(C(=O)N3CCCC3)c3cc(Br)ccc3n2)cc1	nt	nt	nt	nt	nt	9.7
Cc1ccc(SCC(=O)NCc2ccc(CS(N)(=O)=O)cc2)c(C)c1	nt	nt	nt	nt	nt	-0.5
CC(=O)c1cccc(NS(=O)(=O)c2ccc(-c3cnc(C4CC4)o3)cc2)c1	2.59µM*	-30.3%	4.11µM*	8.91µM*	-3.5	0.2
Cc1ccc(-c2cn3c(n2)sc2cc(C(=O)NCCCc4ccccc4)ccc23)c(C)c1	18.4µM*	nt	23.1µM*	nt	nt	-3.1
CCc1ccc(-c2cn3c(n2)sc2cc(C(=O)NCCCc4ccccc4)ccc23)cc1	-2.2%	nt	-22.3%	nt	nt	-4.0
SMILES	DT40 TDP1 no CPT	RORgamma inh	TDP1 cell CPT	Gal4-VP16 FLuc	IL-1B inflam inh	LDHA block
Cc1c2ccccc2cc[n+]1C	-15.9%	nt	-6.2%	nt	nt	-4.3
CC1CCCCN1S(=O)(=O)c1ccc(NC(=O)CSc2nnnn2C)cc1 (configuration not stated)	-14.4%	10.7%	-7.5%	-9.4%	0.0	-1.6
Cc1ccc(S(=O)(=O)Nc2cccc(-c3ccc(N4CCCCCC4)nn3)c2)cc1C	23.1µM*	-4.6%	?	-4.0%	-3.2	-4.3
Cc1ccnc(NC(=O)c2cccc(S(=O)(=O)N3CCCc4ccccc43)c2)c1	20.6µM*	nt	20.6µM*	nt	3.7	-3.8
CCOC(=O)CNCc1ccc(F)cc1	nt	nt	nt	nt	nt	0.7
CCC1=NN(S(=O)(=O)c2ccc(C)cc2)C(O)(C(F)(F)F)C1 (configuration not stated)	1.9%	21.0%	5.0%	-5.2%	11.4	-2.9
O=C(NCCCCc1ccccc1)c1cccc(NC(=O)C2CCC2)c1	-29.8%	nt	-6.2%	nt	-5.2	-0.8
COCc1ccc(C(=O)NC2CC(C)(C)Cc3c2cnn3-c2ccc(OC)cc2)o1 (configuration not stated)	?	17.4%	6.5%	-17.5%	-18.4	-6.0
NC(=O)CCCSc1nc2ccccc2[nH]1	17.5%	2.6%	-17.9%	23.4%	42.0	-4.7
COc1ccc(/C=C/c2nc(C#N)c(NCCCN(C)C)o2)cc1OC	nt	nt	nt	nt	nt	12.8
COc1ccc(OC)c(C2CC(=O)N(c3sc4c(c3C#N)CCCCC4)C3=C2C(=O)CCC3)c1 (configuration not stated)	nt	nt	nt	nt	nt	-0.9
Cc1ccc(NC(=O)C2=C(c3ccccc3)NC(=S)NC2c2ccc(C(C)C)cc2)cc1 (configuration not stated)	nt	nt	nt	nt	nt	9.0
O=C1N/C(=C/c2cccn2-c2ccc(F)cc2)C(=O)N1Cc1ccccc1F	?	2.0%	1.4%	-9.3%	-4.1	-2.1
CC(C)NS(=O)(=O)c1ccc(NC(=O)C(C)Oc2ccc(C(=O)c3ccccc3)cc2)cc1 (configuration not stated)	18.4µM*	?	23.1µM*	7.08µM*	10.5	-3.9
CC(=O)Nc1cc(-c2cccc(F)c2)cn2c(-c3ccccc3)cnc12	?	nt	18.4µM*	nt	-7.8	-8.3
Nc1nc(Nc2cccc3ccccc23)nc(C2CCCC2=O)n1 (configuration not stated)	nt	-7.2%	nt	-7.5%	nt	nt
COCCN(CC(=O)NC(N)=O)Cc1ccccc1	nt	nt	nt	nt	nt	3.0
CN1C(=O)c2ccc(NC(=O)c3ccc(N4CCCCC4)c([N+](=O)[O-])c3)cc2C1=O	?	35.5%	23.1µM*	-1.8%	28.8	-1.4
COc1ccc([C@H]2/C=C\CN(S(=O)(=O)c3cccc4cccnc34)[C@@H](C)C(=O)N2Cc2ccc(F)cc2)cc1	14.6µM*	nt	18.4µM*	nt	-9.8	0.3
